According to the supplement of paper PMC11732987, “Enantioselective OTUD7B fragment discovery through chemoproteomics screening and high-throughput optimisation” (Communications Chemistry, 2025):

Legend:
Assay in all cases: log2 ratio of Biotin-Ahx-Ub-VS probe labelling (fragment/DMSO); higher = less target engagement (more negative = stronger competition), active = hit call of the paper (q ≤ 0.05, log2 ratio ≤ -1)
Conditions in all cases: compound concentration: 200 uM; treatment time: 3 h
USP19 = target: T1, USP19 (UniProt O94966)
T1 sequence (whole entry): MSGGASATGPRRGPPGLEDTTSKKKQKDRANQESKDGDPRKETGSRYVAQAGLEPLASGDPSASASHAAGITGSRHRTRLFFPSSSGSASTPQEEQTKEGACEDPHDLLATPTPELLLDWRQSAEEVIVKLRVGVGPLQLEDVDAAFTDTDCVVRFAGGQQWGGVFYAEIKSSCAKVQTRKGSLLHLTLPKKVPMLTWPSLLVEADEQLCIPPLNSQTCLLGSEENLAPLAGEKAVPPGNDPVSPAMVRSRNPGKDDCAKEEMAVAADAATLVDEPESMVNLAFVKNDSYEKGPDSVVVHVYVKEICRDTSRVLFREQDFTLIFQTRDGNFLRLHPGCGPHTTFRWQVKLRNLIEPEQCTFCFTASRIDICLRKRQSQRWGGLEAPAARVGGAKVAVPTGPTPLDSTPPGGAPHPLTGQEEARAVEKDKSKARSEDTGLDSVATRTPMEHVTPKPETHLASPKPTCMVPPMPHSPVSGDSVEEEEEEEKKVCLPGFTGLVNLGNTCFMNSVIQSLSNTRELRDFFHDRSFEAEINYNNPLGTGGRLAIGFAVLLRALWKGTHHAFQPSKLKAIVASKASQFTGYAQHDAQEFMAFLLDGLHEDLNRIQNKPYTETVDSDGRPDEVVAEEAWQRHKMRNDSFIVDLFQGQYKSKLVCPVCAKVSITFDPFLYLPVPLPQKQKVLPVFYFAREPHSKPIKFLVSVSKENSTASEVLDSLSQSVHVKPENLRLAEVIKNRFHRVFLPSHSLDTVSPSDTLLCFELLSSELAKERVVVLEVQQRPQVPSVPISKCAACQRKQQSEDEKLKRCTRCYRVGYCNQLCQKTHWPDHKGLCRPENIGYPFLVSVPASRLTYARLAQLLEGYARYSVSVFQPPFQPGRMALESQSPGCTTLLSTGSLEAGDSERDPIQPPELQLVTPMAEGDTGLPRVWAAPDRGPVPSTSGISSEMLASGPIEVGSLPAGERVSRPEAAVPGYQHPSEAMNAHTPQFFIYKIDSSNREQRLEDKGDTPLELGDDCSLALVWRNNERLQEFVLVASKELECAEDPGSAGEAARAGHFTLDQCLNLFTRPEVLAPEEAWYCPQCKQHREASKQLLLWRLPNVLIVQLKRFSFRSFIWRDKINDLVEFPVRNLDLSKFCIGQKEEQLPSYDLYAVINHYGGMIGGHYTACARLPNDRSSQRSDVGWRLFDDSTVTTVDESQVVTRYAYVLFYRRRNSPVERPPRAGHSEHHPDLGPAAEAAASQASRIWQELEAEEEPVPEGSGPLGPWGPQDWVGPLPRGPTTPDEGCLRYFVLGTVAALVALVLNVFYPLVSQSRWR
Summary of the method: (§1)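 Labelling with Biotin-Ahx-Ub-VS (0.5 µM final, 1 h) followed a 3 h triplicate treatment of HEK293T lysate (495 µg per sample, Tris/CHAPS/IGEPAL buffer with protease inhibitors) with fragment at 200 µM or vehicle. Labelled DUBs were NeutrAvidin-enriched, digested with LysC and trypsin, and run by diaPASEF LC-MS/MS. The values, average log2 fragment/vehicle ratios by unpaired t-test, come from global-median-normalised Spectronaut label-free quantities. Proteins with ≥2 unique peptides were used.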

USP22 = target: T2, USP22 (UniProt Q9UPT9)
T2 sequence (whole entry): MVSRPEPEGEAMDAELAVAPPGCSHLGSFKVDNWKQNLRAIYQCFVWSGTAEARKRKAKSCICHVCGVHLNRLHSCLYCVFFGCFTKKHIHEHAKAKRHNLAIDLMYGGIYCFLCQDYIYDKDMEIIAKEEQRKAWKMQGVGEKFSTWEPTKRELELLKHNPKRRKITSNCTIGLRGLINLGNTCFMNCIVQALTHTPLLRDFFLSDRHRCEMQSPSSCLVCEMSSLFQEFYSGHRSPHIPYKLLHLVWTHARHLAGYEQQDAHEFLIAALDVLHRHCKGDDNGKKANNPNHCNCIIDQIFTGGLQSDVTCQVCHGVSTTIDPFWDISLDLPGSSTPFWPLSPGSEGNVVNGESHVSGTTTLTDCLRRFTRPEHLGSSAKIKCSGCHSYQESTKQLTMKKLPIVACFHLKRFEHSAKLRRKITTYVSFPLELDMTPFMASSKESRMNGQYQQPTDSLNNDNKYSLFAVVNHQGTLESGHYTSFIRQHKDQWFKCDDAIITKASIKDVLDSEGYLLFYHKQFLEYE
Summary of the method: as §1

USP24 = USP24 (UniProt Q9UPU5)
Summary of the method: as §1

USP25 = target: T3, USP25 (UniProt Q9UHP3)
T3 sequence (whole entry): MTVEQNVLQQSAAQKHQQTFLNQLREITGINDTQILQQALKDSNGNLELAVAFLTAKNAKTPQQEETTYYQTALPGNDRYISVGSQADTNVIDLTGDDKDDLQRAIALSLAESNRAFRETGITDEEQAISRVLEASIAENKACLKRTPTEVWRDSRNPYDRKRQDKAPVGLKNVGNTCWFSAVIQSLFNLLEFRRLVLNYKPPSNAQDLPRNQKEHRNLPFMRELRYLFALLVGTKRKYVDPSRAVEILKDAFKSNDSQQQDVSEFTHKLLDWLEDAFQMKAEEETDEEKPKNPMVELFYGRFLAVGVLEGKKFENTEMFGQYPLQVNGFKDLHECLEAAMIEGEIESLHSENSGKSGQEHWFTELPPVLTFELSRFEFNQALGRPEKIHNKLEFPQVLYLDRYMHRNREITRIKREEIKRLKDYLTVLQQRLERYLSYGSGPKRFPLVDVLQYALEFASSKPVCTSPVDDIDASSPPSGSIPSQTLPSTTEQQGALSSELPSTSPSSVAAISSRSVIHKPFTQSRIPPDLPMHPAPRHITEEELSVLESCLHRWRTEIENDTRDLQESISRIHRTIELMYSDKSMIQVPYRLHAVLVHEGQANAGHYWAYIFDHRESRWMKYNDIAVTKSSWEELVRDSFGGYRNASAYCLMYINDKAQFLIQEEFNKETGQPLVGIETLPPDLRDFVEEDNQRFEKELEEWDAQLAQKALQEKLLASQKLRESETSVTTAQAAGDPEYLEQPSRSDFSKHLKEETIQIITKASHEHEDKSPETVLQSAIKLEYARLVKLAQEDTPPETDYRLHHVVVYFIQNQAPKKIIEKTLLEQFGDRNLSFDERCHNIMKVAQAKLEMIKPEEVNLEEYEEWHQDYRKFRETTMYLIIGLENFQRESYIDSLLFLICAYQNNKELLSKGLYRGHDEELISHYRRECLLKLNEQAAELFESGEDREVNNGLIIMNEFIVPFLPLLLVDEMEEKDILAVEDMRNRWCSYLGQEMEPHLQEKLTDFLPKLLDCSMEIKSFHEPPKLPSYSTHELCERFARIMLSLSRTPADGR
Summary of the method: as §1

USP28 = target: T4, USP28 (UniProt Q96RU2)
T4 sequence (whole entry): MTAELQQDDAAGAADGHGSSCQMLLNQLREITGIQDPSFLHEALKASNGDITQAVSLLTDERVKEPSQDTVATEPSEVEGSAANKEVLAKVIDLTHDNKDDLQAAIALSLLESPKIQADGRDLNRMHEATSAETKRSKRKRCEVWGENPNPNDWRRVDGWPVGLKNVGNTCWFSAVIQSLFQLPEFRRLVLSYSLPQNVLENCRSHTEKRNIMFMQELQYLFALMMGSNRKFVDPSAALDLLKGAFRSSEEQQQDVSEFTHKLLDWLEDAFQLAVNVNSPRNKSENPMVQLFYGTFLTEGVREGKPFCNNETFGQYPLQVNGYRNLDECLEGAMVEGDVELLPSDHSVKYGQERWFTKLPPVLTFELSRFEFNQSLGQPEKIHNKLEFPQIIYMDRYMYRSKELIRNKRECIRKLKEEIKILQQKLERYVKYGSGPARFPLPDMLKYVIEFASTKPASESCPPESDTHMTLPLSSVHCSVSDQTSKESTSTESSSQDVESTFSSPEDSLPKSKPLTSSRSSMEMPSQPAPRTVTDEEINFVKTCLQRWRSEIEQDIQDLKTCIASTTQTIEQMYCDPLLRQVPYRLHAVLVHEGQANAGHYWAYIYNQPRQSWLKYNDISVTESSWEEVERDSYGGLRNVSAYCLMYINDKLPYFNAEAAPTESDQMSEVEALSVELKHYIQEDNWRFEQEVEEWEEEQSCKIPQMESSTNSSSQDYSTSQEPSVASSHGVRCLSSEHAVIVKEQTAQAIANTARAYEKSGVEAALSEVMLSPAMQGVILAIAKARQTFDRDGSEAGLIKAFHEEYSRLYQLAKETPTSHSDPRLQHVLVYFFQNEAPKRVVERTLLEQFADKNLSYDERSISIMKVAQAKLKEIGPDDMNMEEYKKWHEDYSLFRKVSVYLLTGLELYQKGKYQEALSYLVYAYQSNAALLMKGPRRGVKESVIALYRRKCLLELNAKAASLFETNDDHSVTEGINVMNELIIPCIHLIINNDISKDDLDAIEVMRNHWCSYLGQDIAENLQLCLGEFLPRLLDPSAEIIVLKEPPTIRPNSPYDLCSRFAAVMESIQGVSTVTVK
Summary of the method: as §1

Measured: log2 ratio of Biotin-Ahx-Ub-VS probe labelling

Sequence of USP24 (Q9UPU5 whole entry): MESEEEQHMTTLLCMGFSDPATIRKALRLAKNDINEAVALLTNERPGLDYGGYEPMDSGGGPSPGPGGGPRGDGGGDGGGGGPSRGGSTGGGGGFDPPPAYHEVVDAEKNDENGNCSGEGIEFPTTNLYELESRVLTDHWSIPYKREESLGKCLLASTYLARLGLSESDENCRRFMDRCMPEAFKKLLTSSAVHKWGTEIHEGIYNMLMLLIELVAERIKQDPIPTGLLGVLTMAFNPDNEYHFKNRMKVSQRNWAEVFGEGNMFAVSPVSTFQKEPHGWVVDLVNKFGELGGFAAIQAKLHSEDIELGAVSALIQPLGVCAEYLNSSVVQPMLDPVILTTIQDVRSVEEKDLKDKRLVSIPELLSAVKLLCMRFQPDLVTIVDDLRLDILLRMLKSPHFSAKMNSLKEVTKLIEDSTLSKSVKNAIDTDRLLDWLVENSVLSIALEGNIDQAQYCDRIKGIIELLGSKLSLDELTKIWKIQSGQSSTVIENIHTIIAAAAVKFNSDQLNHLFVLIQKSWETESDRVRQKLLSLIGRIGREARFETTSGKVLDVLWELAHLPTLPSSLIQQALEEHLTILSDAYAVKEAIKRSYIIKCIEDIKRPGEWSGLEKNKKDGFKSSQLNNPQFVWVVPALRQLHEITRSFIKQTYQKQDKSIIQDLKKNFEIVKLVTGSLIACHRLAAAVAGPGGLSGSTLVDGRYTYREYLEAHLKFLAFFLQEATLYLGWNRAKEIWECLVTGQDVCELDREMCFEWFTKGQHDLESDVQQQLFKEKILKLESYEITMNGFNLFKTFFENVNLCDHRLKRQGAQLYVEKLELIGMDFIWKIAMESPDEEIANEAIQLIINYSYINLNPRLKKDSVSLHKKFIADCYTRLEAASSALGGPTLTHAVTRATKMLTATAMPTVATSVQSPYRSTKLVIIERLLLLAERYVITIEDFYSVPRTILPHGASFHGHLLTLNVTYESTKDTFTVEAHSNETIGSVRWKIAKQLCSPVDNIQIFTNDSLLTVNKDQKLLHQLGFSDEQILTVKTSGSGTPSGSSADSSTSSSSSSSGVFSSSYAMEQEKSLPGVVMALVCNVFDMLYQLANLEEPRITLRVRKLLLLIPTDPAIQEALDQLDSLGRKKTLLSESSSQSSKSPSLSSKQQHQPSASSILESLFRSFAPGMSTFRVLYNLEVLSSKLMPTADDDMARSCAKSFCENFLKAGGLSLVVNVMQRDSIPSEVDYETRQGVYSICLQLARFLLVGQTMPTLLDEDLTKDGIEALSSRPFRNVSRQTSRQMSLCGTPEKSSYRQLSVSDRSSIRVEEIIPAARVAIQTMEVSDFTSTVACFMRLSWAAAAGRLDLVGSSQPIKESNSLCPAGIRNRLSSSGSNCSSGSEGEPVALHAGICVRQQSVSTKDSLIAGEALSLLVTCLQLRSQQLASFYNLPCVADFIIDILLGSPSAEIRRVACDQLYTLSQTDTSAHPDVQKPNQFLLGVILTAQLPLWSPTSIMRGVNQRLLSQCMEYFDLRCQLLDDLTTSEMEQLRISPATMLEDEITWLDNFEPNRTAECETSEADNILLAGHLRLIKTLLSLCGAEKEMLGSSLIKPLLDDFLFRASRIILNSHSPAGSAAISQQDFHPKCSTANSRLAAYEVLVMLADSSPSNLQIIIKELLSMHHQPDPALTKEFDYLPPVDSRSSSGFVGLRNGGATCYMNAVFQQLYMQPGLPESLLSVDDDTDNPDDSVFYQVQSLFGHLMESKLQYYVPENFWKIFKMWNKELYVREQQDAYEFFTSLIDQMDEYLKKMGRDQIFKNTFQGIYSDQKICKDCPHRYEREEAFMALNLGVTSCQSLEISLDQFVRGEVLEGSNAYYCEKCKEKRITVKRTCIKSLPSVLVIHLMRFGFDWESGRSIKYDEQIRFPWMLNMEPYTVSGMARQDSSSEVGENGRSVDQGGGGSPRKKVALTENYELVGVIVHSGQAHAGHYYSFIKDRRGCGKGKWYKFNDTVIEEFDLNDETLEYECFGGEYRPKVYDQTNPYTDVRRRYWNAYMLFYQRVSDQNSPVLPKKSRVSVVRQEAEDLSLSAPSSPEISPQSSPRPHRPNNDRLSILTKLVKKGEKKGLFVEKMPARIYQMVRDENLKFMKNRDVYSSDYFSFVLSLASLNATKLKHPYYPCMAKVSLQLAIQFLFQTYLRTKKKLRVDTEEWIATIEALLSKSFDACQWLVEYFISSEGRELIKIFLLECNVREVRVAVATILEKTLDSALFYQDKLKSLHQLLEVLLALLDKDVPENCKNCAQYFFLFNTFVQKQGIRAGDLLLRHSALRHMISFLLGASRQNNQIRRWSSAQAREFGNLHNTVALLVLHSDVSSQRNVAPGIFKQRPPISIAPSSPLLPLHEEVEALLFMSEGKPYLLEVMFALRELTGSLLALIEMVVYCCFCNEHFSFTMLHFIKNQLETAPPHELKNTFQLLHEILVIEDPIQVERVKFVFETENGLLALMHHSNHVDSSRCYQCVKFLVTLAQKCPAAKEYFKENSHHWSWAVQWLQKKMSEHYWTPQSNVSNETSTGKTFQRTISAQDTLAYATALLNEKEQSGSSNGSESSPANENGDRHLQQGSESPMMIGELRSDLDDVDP

C[C@@H](NC(=O)CCl)c1cccc(C#N)c1
inactive: USP19 -0.157 | USP22 0.031 | USP24 -0.254 | USP25 -0.569 | USP28 -0.723
